# From article PMC11006913
# Target: HOXC9 (Homo sapiens, UniProt P31274 178-260, K195R)
# Experiment: PBM; 200 nM protein, PBS
# Details: dsDNA, one strand shown
# Sequence of HOXC9 (Homo sapiens, UniProt P31274 178-260, K195R) (P31274 178-260 K195R): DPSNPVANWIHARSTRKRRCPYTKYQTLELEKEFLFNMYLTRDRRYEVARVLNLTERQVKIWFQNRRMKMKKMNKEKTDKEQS
row,Sequence,binding signal
1,ATTTAACA,"11.6 upbm affinity estimate (log intensity, higher = more binding, comparable within an allelic series)"
2,CGTTAAAG,"11.3 upbm affinity estimate (log intensity, higher = more binding, comparable within an allelic series)"
3,GAGATAAA,"11.1 upbm affinity estimate (log intensity, higher = more binding, comparable within an allelic series)"
4,CGGGAGCC,"9.62 upbm affinity estimate (log intensity, higher = more binding, comparable within an allelic series)"
5,CTGTTATA,"11.5 upbm affinity estimate (log intensity, higher = more binding, comparable within an allelic series)"
6,CCCCAGCC,"9.49 upbm affinity estimate (log intensity, higher = more binding, comparable within an allelic series)"
7,TCCTTCGA,"9.75 upbm affinity estimate (log intensity, higher = more binding, comparable within an allelic series)"
8,CGCATTTA,"11.1 upbm affinity estimate (log intensity, higher = more binding, comparable within an allelic series)"
9,ATCTACTA,"11 upbm affinity estimate (log intensity, higher = more binding, comparable within an allelic series)"
10,CTCACCAG,"9.79 upbm affinity estimate (log intensity, higher = more binding, comparable within an allelic series)"
11,TGATTGCA,"11.1 upbm affinity estimate (log intensity, higher = more binding, comparable within an allelic series)"
12,TAAAGTGA,"11.3 upbm affinity estimate (log intensity, higher = more binding, comparable within an allelic series)"
13,CTGGACGC,"9.6 upbm affinity estimate (log intensity, higher = more binding, comparable within an allelic series)"
14,CCGTTATA,"11.3 upbm affinity estimate (log intensity, higher = more binding, comparable within an allelic series)"
15,ATATTGCA,"11.2 upbm affinity estimate (log intensity, higher = more binding, comparable within an allelic series)"
16,GAGAGCTC,"9.48 upbm affinity estimate (log intensity, higher = more binding, comparable within an allelic series)"
17,ATGTTAAC,"11.1 upbm affinity estimate (log intensity, higher = more binding, comparable within an allelic series)"
18,CCTCCAGG,"9.43 upbm affinity estimate (log intensity, higher = more binding, comparable within an allelic series)"
19,CTGCATAA,"11.2 upbm affinity estimate (log intensity, higher = more binding, comparable within an allelic series)"
20,AGGACGTG,"9.73 upbm affinity estimate (log intensity, higher = more binding, comparable within an allelic series)"

row,Sequence,binding signal
1,CATTTAGA,"11.1 upbm affinity estimate (log intensity, higher = more binding, comparable within an allelic series)"
2,CCGGAAGG,"9.63 upbm affinity estimate (log intensity, higher = more binding, comparable within an allelic series)"
3,CGGTGCCA,"9.43 upbm affinity estimate (log intensity, higher = more binding, comparable within an allelic series)"
4,GGGCCCCC,"9.38 upbm affinity estimate (log intensity, higher = more binding, comparable within an allelic series)"
5,ATTATCGG,"11.3 upbm affinity estimate (log intensity, higher = more binding, comparable within an allelic series)"
6,AGGGGGTG,"9.33 upbm affinity estimate (log intensity, higher = more binding, comparable within an allelic series)"
7,CGTAAAGA,"11.1 upbm affinity estimate (log intensity, higher = more binding, comparable within an allelic series)"
8,CGGTCCAG,"9.64 upbm affinity estimate (log intensity, higher = more binding, comparable within an allelic series)"
9,ATAGTCAA,"10.7 upbm affinity estimate (log intensity, higher = more binding, comparable within an allelic series)"
10,GCCCCAGC,"9.66 upbm affinity estimate (log intensity, higher = more binding, comparable within an allelic series)"
11,ATGAACTA,"10.9 upbm affinity estimate (log intensity, higher = more binding, comparable within an allelic series)"
12,AGTATAAC,"11 upbm affinity estimate (log intensity, higher = more binding, comparable within an allelic series)"
13,AGACCAGG,"9.63 upbm affinity estimate (log intensity, higher = more binding, comparable within an allelic series)"
14,CACTAATA,"11.3 upbm affinity estimate (log intensity, higher = more binding, comparable within an allelic series)"
15,ATATGAAA,"11.4 upbm affinity estimate (log intensity, higher = more binding, comparable within an allelic series)"
16,ATTGTATG,"11.1 upbm affinity estimate (log intensity, higher = more binding, comparable within an allelic series)"
17,GGGGGGCA,"9.42 upbm affinity estimate (log intensity, higher = more binding, comparable within an allelic series)"
18,AGGCTCCC,"9.39 upbm affinity estimate (log intensity, higher = more binding, comparable within an allelic series)"
19,TTATACAA,"11.1 upbm affinity estimate (log intensity, higher = more binding, comparable within an allelic series)"
20,GGGCACGA,"9.75 upbm affinity estimate (log intensity, higher = more binding, comparable within an allelic series)"

# Target: HOXC9 (Homo sapiens, UniProt P31274 178-260)
# Sequence (P31274 178-260): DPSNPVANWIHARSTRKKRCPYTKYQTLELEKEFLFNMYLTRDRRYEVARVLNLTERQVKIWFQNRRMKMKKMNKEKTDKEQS
# Experiment: PBM; 200 nM protein, PBS
# Details: dsDNA, one strand shown
row,Sequence,binding signal
1,ATTTAACA,"11.6 upbm affinity estimate (log intensity, higher = more binding, comparable within an allelic series)"
2,CGTTAAAG,"11.4 upbm affinity estimate (log intensity, higher = more binding, comparable within an allelic series)"
3,GAGATAAA,"11.1 upbm affinity estimate (log intensity, higher = more binding, comparable within an allelic series)"
4,CGGGAGCC,"9.73 upbm affinity estimate (log intensity, higher = more binding, comparable within an allelic series)"
5,CTGTTATA,"11.5 upbm affinity estimate (log intensity, higher = more binding, comparable within an allelic series)"
6,CCCCAGCC,"9.68 upbm affinity estimate (log intensity, higher = more binding, comparable within an allelic series)"
7,TCCTTCGA,"9.66 upbm affinity estimate (log intensity, higher = more binding, comparable within an allelic series)"
8,CGCATTTA,"11.2 upbm affinity estimate (log intensity, higher = more binding, comparable within an allelic series)"
9,ATCTACTA,"10.7 upbm affinity estimate (log intensity, higher = more binding, comparable within an allelic series)"
10,CTCACCAG,"9.75 upbm affinity estimate (log intensity, higher = more binding, comparable within an allelic series)"
11,TGATTGCA,"11 upbm affinity estimate (log intensity, higher = more binding, comparable within an allelic series)"
12,TAAAGTGA,"11.4 upbm affinity estimate (log intensity, higher = more binding, comparable within an allelic series)"
13,CTGGACGC,"9.69 upbm affinity estimate (log intensity, higher = more binding, comparable within an allelic series)"
14,CCGTTATA,"11.3 upbm affinity estimate (log intensity, higher = more binding, comparable within an allelic series)"
15,ATATTGCA,"11.2 upbm affinity estimate (log intensity, higher = more binding, comparable within an allelic series)"
16,GAGAGCTC,"9.56 upbm affinity estimate (log intensity, higher = more binding, comparable within an allelic series)"
17,ATGTTAAC,"11.1 upbm affinity estimate (log intensity, higher = more binding, comparable within an allelic series)"
18,CCTCCAGG,"9.47 upbm affinity estimate (log intensity, higher = more binding, comparable within an allelic series)"
19,CTGCATAA,"11.1 upbm affinity estimate (log intensity, higher = more binding, comparable within an allelic series)"
20,AGGACGTG,"9.75 upbm affinity estimate (log intensity, higher = more binding, comparable within an allelic series)"

row,Sequence,binding signal
1,CATTTAGA,"11.1 upbm affinity estimate (log intensity, higher = more binding, comparable within an allelic series)"
2,CCGGAAGG,"9.81 upbm affinity estimate (log intensity, higher = more binding, comparable within an allelic series)"
3,CGGTGCCA,"9.52 upbm affinity estimate (log intensity, higher = more binding, comparable within an allelic series)"
4,GGGCCCCC,"9.62 upbm affinity estimate (log intensity, higher = more binding, comparable within an allelic series)"
5,ATTATCGG,"11.5 upbm affinity estimate (log intensity, higher = more binding, comparable within an allelic series)"
6,AGGGGGTG,"9.51 upbm affinity estimate (log intensity, higher = more binding, comparable within an allelic series)"
7,CGTAAAGA,"11.2 upbm affinity estimate (log intensity, higher = more binding, comparable within an allelic series)"
8,CGGTCCAG,"9.66 upbm affinity estimate (log intensity, higher = more binding, comparable within an allelic series)"
9,ATAGTCAA,"10.7 upbm affinity estimate (log intensity, higher = more binding, comparable within an allelic series)"
10,GCCCCAGC,"9.84 upbm affinity estimate (log intensity, higher = more binding, comparable within an allelic series)"
11,ATGAACTA,"10.9 upbm affinity estimate (log intensity, higher = more binding, comparable within an allelic series)"
12,AGTATAAC,"11 upbm affinity estimate (log intensity, higher = more binding, comparable within an allelic series)"
13,AGACCAGG,"9.68 upbm affinity estimate (log intensity, higher = more binding, comparable within an allelic series)"
14,CACTAATA,"11.4 upbm affinity estimate (log intensity, higher = more binding, comparable within an allelic series)"
15,ATATGAAA,"11.3 upbm affinity estimate (log intensity, higher = more binding, comparable within an allelic series)"
16,ATTGTATG,"11 upbm affinity estimate (log intensity, higher = more binding, comparable within an allelic series)"
17,GGGGGGCA,"9.53 upbm affinity estimate (log intensity, higher = more binding, comparable within an allelic series)"
18,AGGCTCCC,"9.56 upbm affinity estimate (log intensity, higher = more binding, comparable within an allelic series)"
19,TTATACAA,"11.1 upbm affinity estimate (log intensity, higher = more binding, comparable within an allelic series)"
20,GGGCACGA,"9.85 upbm affinity estimate (log intensity, higher = more binding, comparable within an allelic series)"
